Screening data: PubChem BioAssay, National Center for Advancing Translational Sciences (NCATS)
Only some compounds are listed: those with a hit (about 12% of all), similar ones and a draw of the others.
JMJD2A Tudor: inhibitors of human JMJD2A Tudor domain; AlphaScreen JMJD2A-Tudor / H3K4me3 peptide binding; Potency, µM (highest dose often 114 µM), without a hit: at the top dose activity change, negative = inhibition, usual class: inhibitors; 390,000 tested, 4.4% active; AID 504339; note: potency is the fitted concentration of half-maximal effect; % is set by controls: 0 for no effect and ±100 for the full control effect; nearly all actives have a fitted effect of over 50% in size
G9a block: inhibitors of human histone lysine methyltransferase G9a; Q96KQ7; G9a H3K9 monomethylation, AlphaScreen, 2 h; Potency, µM (series often up to 102 µM), without a hit: at the top dose activity, negative = inhibition, hits mostly inhibitors; 350,000 tested, 8.8% active; note: potency is the fitted concentration of half-maximal effect; % is set by controls: 0 for no effect and ±100 for the full control effect; nearly all actives have a fitted effect of over 75% in size
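Enzyme 20 nM + cpd, 15 min RT; add b-H3K9 pep 500 nM / SAM 20 uM; 2 h RT; anti-H3K9me1 Ab 0.5 ug/mL + SA donor / anti-rabbit acceptor beads 20 ug/mL each, 10 min; AlphaScreen read.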
PI5P4K alpha inh: PI5P4K alpha (human) kinase inhibition. P48426. PI5P4Kalpha enzyme, ADP-Glo luminescence, 60 min; stronger effect = lower value. max response, %. 330,000 tested, 1.2% active; active = max response of -50% or lower; inconclusive = between -30% and -50%; inactive = -30% or higher; note: value at the top dose of about 77 µM; % is set by controls: 0 for no effect and ±100 for the full control effect
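ADP-Glo luminescence end-point after a 60 min room-temperature kinase reaction. PI5P4Kalpha and substrate in HEPES pH 7.4 buffer with EGTA, 0.1% CHAPS and 5% DMSO; ATP at 5 microM final.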
BAZ2B inh: BAZ2B (human) inhibition. Q9UIF8. AlphaScreen BAZ2B-H3K14Ac peptide displacement. Potency, µM (series often up to 114 µM), for inactives: at the top dose activity change, negative = inhibition, most hits filed as inhibitors. 360,000 tested, 4.4% active. AID 504333; note: potency is the fitted concentration of half-maximal effect; % is set by controls: 0 for no effect and ±100 for the full control effect; nearly all actives have a fitted effect of over 60% in size
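Complex of BAZ2B and biotin-H3K14Ac (50 nM apiece) forms over 30 min at RT, then faces library compounds up to 110 uM for another 30 min; AlphaScreen beads added, 20 min dark incubation, luminescence read.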
PLK1 PBD block: inhibitors of human PLK1 polo-box domain binding. 360,000 tested, 2.8% active. AID 720504. Potency, µM, for inactives: max response, negative = inhibition, actives largely listed as inhibitors. P53350. Plk1 PBD binding of FITC phosphopeptide, fluorescence polarization; note: potency is the fitted concentration of half-maximal effect; series mostly up to about 57 µM; % is set by controls: 0 for no effect and ±100 for the full control effect; nearly all actives have a fitted effect of over 65% in size
Target sequence (P53350 whole entry, looked up, the tested form may be a part): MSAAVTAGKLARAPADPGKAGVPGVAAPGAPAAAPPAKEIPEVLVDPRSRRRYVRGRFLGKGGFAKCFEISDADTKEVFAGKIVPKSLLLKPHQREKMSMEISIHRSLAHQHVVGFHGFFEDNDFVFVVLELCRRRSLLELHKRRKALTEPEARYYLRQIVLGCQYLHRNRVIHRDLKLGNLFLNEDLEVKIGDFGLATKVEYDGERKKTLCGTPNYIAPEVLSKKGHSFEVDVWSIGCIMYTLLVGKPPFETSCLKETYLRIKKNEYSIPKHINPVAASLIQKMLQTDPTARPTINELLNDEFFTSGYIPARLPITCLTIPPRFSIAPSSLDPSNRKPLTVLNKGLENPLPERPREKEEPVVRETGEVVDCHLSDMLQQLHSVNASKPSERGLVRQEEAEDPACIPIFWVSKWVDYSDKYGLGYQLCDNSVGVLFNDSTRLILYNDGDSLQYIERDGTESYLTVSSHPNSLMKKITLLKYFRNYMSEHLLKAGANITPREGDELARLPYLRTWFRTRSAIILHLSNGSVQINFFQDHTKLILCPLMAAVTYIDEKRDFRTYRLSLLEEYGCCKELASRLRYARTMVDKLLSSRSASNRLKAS
HP1b binding inh: HP1-beta chromodomain-methylated histone interaction inhibition | 390,000 tested, 0.56% active | AlphaScreen HP1-beta / biotin-H3K9me3 peptide binding | Potency, µM (top dose mostly 114 µM), without a hit: top-dose activity change, negative = inhibition, actives largely listed as inhibitors | P83916; note: potency is the fitted concentration of half-maximal effect; nearly all actives have a fitted effect of over 70% in size
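Compound inhibition of the preformed complex between 50 nM HP1-beta and 50 nM biotinylated H3K9me3 peptide was read by AlphaScreen. Buffer was PBS pH 7.4 with 0.01% Tween-20. Incubations ran 30 min at room temperature, with 10 ug/mL donor/acceptor beads.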
Numbers without * were called inactive; ! = repeats disagree; [ ] = another dose, or the depositor's remark. Unless noted, calls come from the whole dose curve; as a rule, active = well fitted curve in the direction sought with a large enough effect; inconclusive = small, poorly fitted or top-dose-only effect, or another doubt; inactive = no such curve, though single readings can be large; an effect the other way counts as inactive or inconclusive.

Screening COC(=O)c1ccccc1NC(=O)NC1CCCCC1 returned JMJD2A Tudor -15.3%, G9a block -7.8%, PI5P4K alpha inh 7.3, BAZ2B inh 4.1%, PLK1 PBD block -5.1% and HP1b binding inh 47.9%.
CCc1cccc2c(C(=O)COC(=O)c3ccc([N+](=O)[O-])s3)c[nH]c12 was read as JMJD2A Tudor inconclusive, G9a block inconclusive, PI5P4K alpha inh 10.5, BAZ2B inh inconclusive, PLK1 PBD block -7.3% and HP1b binding inh 2.2%.
For COc1cc(Br)c(/C=C(\C#N)c2nc3ccccc3[nH]2)cc1OC the results were JMJD2A Tudor inconclusive, G9a block -48.0%[59 µM], BAZ2B inh -24.3% and HP1b binding inh 33.8%.
`COc1cc(Cl)ccc1NC(=S)N(CCCN1CCOCC1)Cc1cn(C)c2ccccc12` gave JMJD2A Tudor inconclusive, G9a block 17.8µM*, PI5P4K alpha inh 0.3, BAZ2B inh inconclusive, PLK1 PBD block 5.32µM* and HP1b binding inh inconclusive.
For O=C(CN1CCN(c2cccc(C(F)(F)F)c2)CC1)NCc1ccccc1 the results were JMJD2A Tudor -15.0%, PI5P4K alpha inh 11.2, BAZ2B inh -8.5%, PLK1 PBD block -12.1% and HP1b binding inh 21.1%.
`N#Cc1c(-c2ccc(C(F)(F)F)cc2)cc(-c2ccccc2)[nH]c1=S` gave JMJD2A Tudor -17.7%, G9a block 8.7%[59 µM], PI5P4K alpha inh -11.0, BAZ2B inh 0.0%, PLK1 PBD block 23.8µM* and HP1b binding inh 10.3%.
CC1=CC(c2ccccc2)n2nc(N3C(=O)c4ccccc4C3=O)nc2N1 (stereo not given) was read as JMJD2A Tudor -29.9%, G9a block -2.3%[12.7 µM], BAZ2B inh -37.2%, PLK1 PBD block -16.5% and HP1b binding inh 29.5%.
COc1ccc(Br)cc1CNC(=O)C1COc2ccccc2C1 (stereo not given) was read as JMJD2A Tudor 6.1%, G9a block 13.1%[59 µM], BAZ2B inh -0.2% and HP1b binding inh 23.5%[57 µM].
Screening COC(=O)/C=C1/SC(=NC(=O)c2cccc([N+](=O)[O-])c2)NC1=O returned JMJD2A Tudor -9.9%, G9a block 20µM*, PI5P4K alpha inh -6.3, BAZ2B inh inconclusive, PLK1 PBD block inconclusive and HP1b binding inh 43.4%.
For Cc1cccc(NC(=O)C2C3C=CC(O3)C2C(=O)O)c1 (stereo not given) the results were G9a block 28.2µM* and BAZ2B inh 4.4%.
`O=C(CCC1CCCC1)N1CCN(C(=O)COc2ccccc2)CC1` gave JMJD2A Tudor -19.2%[11.4 µM], G9a block 50.1µM*, PI5P4K alpha inh -24.4, BAZ2B inh 8.6%, PLK1 PBD block 23.8µM* and HP1b binding inh -5.6%.
`O=S1(=O)N=C(Oc2cccc(Cl)c2)c2ccccc21` gave JMJD2A Tudor -35.4%[162 µM].
For CCCCCCN1CCN(C2CN(Cc3cn(Cc4ccccc4)nn3)S(=O)(=O)C2)CC1 (stereo not given) the results were PI5P4K alpha inh -3.2 and PLK1 PBD block -13.7%.
`CCOc1ccc(OCC)c(NS(=O)(=O)c2ccc(-c3coc(C)n3)cc2)c1` gave JMJD2A Tudor -32.3%, G9a block -5.2%[59 µM], BAZ2B inh -28.6% and HP1b binding inh 22.1%[57 µM].
For O=C(N/N=C/c1cccc2nccnc12)c1ccncc1 the results were JMJD2A Tudor 56.2µM*, G9a block 16.8%, PI5P4K alpha inh 0.0, BAZ2B inh 17.8µM*, PLK1 PBD block -2.4% and HP1b binding inh 37.5%.
`COCCOC(=O)c1c(NC(=O)CSc2cccc[n+]2[O-])sc(C(N)=O)c1C` gave JMJD2A Tudor -16.7%, G9a block 2.51µM*, PI5P4K alpha inh 2.1, BAZ2B inh inconclusive, PLK1 PBD block -6.0% and HP1b binding inh 32.1%.
`Cc1ccc(Cl)cc1NS(=O)(=O)c1cc2c(cc1F)NC(=O)CC2` gave JMJD2A Tudor -7.1%.
Screening COc1ccc(NC(=O)C2(C)Cc3c(-c4ccc(N(C)C)cc4)ccnc3O2)cc1OC (stereo not given) returned PI5P4K alpha inh 2.5 and PLK1 PBD block -6.6%.
Screening CCN1C=C(Cc2ccccc2C)C2=C(C1)C(c1ccccc1C)C(C#N)=C(N)O2 (stereo not given) returned JMJD2A Tudor 56.2µM*, G9a block 14.1µM*, PI5P4K alpha inh -9.4, BAZ2B inh 44.7µM*, PLK1 PBD block -4.6% and HP1b binding inh inconclusive.
For COc1ccc(S(=O)(=O)N/N=C(/C)c2ccncc2)cc1 the results were JMJD2A Tudor -9.1%, G9a block 7.08µM*, PI5P4K alpha inh 0.3, BAZ2B inh 0.4%, PLK1 PBD block -18.8% and HP1b binding inh 58.7%.
Screening COc1ccc(NC(=O)c2cc(S(=O)(=O)N3CCCCCC3)cn2C)cc1Cl returned JMJD2A Tudor -8.9%, G9a block 4.4%[59 µM], BAZ2B inh 1.1% and HP1b binding inh 17.8%[57 µM].
`O=C(NCc1ccco1)C1Cc2ccccc2CN1S(=O)(=O)c1ccccc1F` (stereo not given) gave JMJD2A Tudor 39.8µM*, PI5P4K alpha inh -61.5*, PLK1 PBD block -29.4% and HP1b binding inh inconclusive.
For Cc1ccc(-c2cc(C(=O)N(Cc3ccccc3)Cc3ccco3)no2)cc1F the results were JMJD2A Tudor -3.3%, G9a block inconclusive, BAZ2B inh 50.1µM* and HP1b binding inh 31.5%.
`O=C(O)c1cc(O)c2c(c1)[C@H]([C@H]1c3cc(C(=O)O)cc(O)c3C(=O)c3c(O[C@@H]4O[C@H](CO)[C@@H](O)[C@H](O)[C@H]4O)cccc31)c1cccc(OC3O[C@H](CO)[C@@H](O)[C@H](O)[C@H]3O)c1C2=O` (stereo not given in full) gave JMJD2A Tudor 0.316µM*, G9a block 1.26µM*, PI5P4K alpha inh -78.6*, BAZ2B inh 0.794µM*, PLK1 PBD block 1.68µM* and HP1b binding inh inconclusive.
For O=C(CNc1cccc2ccccc12)N/N=C/C=C/c1ccco1 the results were JMJD2A Tudor -25.4%, G9a block 20µM*, PI5P4K alpha inh 2.2, BAZ2B inh -37.4%, PLK1 PBD block 0.1% and HP1b binding inh 6.3%.
`COc1ccccc1-c1nc(S(=O)(=O)c2ccc(Cl)cc2)c(N2CCCCCC2)o1` gave JMJD2A Tudor -26.6%, G9a block inconclusive, BAZ2B inh -24.5% and HP1b binding inh -8.8%.
Screening COc1cccc(CNC(=O)c2cccc(-n3c(C)nc4cccnc43)c2)c1OC returned JMJD2A Tudor 0.7%, G9a block -1.0%[59 µM], BAZ2B inh 2.7% and HP1b binding inh 38.3%.
CN(C)c1ccc(N/C(N)=N/c2nc(C(F)(F)F)cc(C(F)(F)F)n2)cc1 was read as JMJD2A Tudor -25.9%, G9a block 12.6µM*, PI5P4K alpha inh -1.4, BAZ2B inh inconclusive, PLK1 PBD block -13.9% and HP1b binding inh -17.1%.
